One sequence from publication PMC7862700, “An all-to-all approach to the identification of sequence-specific readers for epigenetic DNA modifications on cytosine” can be followed below.

Test in all cases: DAPPL (digital affinity profiling via proximity ligation, sequencing); 10 mM Tris-HCl pH 7.5, 50 mM NaCl, 1 mM DTT, 4% glycerol, room temperature, 30 min; GST-TFs on glutathione beads, 16-mer random dsDNA library, 0.1% formaldehyde crosslink after washing; high values mean tight binding
In assay [1] the target is T1, FLI1 (Homo sapiens, UniProt Q01543 1-452).
T1 sequence: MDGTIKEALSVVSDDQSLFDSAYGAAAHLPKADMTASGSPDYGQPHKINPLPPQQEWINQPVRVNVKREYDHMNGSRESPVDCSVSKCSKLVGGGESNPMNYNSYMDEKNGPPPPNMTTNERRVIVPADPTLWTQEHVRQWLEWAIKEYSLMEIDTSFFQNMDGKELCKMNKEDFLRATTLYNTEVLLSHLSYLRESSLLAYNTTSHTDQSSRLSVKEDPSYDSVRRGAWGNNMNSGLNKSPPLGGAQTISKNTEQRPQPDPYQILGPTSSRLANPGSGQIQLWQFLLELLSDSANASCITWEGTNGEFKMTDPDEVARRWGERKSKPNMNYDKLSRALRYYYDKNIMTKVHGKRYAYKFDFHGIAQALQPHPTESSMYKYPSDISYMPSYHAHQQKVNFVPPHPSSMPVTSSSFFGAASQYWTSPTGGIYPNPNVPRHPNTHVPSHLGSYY
As to conditions: protein: recombinant; tags: N-terminal GST; dsDNA, one strand shown. An outline of the steps:
(§1)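 Human transcription factors were made in yeast as GST fusions, captured on glutathione beads and barcoded with DNA. With a tag-only sample included, the pool was incubated with 200 nmole of a random double-stranded 16-mer DNA library in Tris/NaCl/DTT/glycerol buffer at room temperature for 30 min, then crosslinked with 0.1% formaldehyde after washing, ligated by proximity, amplified and sequenced. For binding signal, each hexamer's read frequency for a factor is divided by its frequency for the tag-only sample.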

Assay [2] has as its target T2, ELK1 (Homo sapiens, UniProt P19419 1-428).
T2 sequence: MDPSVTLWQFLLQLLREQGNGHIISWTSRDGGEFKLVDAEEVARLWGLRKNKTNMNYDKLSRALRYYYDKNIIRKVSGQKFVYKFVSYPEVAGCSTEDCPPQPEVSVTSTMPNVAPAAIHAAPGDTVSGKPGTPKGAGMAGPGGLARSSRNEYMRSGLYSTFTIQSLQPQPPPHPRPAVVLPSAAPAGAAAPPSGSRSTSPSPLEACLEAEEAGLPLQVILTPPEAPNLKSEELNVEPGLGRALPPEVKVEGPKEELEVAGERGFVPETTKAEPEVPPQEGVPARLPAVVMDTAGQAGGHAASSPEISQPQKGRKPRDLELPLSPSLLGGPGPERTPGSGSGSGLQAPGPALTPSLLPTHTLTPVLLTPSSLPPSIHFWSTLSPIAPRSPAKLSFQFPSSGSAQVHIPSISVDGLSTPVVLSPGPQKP
As to conditions: protein: recombinant; tags: N-terminal GST; dsDNA, one strand shown. The essentials:
as §1

For assay [3], the target named is T3, GABPA (Homo sapiens, UniProt Q06546 1-454).
T3 sequence: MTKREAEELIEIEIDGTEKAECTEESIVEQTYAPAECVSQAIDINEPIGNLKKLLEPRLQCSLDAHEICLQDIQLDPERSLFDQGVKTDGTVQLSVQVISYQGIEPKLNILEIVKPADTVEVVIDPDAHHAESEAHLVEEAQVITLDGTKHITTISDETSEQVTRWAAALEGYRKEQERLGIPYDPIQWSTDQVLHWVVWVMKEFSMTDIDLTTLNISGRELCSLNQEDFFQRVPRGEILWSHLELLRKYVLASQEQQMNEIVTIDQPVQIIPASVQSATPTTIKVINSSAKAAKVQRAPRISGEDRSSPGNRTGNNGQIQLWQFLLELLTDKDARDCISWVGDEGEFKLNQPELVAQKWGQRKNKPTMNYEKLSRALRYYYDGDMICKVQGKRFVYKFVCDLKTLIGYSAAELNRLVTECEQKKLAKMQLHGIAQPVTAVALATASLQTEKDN
The note with it: protein: recombinant; tags: N-terminal GST; dsDNA, one strand shown. The essentials:
as §1

The target of assay [4] is T4, ERG (Homo sapiens, UniProt P11308 1-479).
T4 sequence: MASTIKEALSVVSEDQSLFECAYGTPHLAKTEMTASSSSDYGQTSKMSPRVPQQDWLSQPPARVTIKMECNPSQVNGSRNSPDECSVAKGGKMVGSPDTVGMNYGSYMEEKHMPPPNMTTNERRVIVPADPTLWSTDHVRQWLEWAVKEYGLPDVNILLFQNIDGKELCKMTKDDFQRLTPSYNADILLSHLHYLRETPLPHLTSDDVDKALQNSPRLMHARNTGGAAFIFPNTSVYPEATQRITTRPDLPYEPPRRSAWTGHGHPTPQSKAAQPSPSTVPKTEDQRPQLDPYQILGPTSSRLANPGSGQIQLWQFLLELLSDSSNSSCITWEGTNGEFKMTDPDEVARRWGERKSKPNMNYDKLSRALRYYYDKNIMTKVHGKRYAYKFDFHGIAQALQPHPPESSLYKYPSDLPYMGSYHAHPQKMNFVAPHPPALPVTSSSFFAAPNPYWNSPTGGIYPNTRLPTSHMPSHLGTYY
The note with it: protein: recombinant; tags: N-terminal GST; dsDNA, one strand shown. An outline of the steps:
as §1

Assay [5] deals with ELF1 (Homo sapiens, UniProt P32519 1-619). The note with it: protein: recombinant; tags: N-terminal GST; dsDNA, one strand shown. An outline of the steps: as §1
For assay [6], the target named is T5, EHF (Homo sapiens, UniProt Q9NZC4 1-300).
T5 sequence: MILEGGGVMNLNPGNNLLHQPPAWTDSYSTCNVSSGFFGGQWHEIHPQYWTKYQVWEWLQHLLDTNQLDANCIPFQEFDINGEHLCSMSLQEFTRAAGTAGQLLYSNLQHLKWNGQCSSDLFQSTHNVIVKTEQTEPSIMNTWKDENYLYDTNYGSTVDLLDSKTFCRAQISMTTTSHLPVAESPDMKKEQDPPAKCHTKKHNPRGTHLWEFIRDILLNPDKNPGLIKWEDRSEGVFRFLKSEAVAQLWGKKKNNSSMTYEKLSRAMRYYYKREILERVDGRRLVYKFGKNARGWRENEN
As to conditions: protein: recombinant; tags: N-terminal GST; dsDNA, one strand shown. The essentials: as §1

In assay [7] the target is SPI1 (Homo sapiens, UniProt P17947 1-270). As to conditions: protein: recombinant; tags: N-terminal GST; dsDNA, one strand shown. The essentials: as §1
The target of assay [8] is SPIB (Homo sapiens, UniProt Q01892 1-262). The note with it: protein: recombinant; tags: N-terminal GST; dsDNA, one strand shown. An outline of the steps: as §1
The target in assay [9] is T6, ELK3 (Homo sapiens, UniProt P41970 1-407).
T6 sequence: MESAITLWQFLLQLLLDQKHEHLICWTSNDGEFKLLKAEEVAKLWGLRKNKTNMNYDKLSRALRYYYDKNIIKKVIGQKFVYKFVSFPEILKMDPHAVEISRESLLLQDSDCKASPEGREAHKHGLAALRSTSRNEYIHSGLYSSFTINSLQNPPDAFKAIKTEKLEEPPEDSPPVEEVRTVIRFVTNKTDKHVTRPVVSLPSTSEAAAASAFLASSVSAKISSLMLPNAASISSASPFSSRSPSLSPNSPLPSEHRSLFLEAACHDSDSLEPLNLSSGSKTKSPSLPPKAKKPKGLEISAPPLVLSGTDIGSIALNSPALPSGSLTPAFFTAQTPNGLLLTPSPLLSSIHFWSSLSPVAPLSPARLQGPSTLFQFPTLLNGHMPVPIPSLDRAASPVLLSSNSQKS
As to conditions: protein: recombinant; tags: N-terminal GST; dsDNA, one strand shown. The essentials:
as §1

In assay [10] the target is T7, FEV (Homo sapiens, UniProt Q99581 1-238).
T7 sequence: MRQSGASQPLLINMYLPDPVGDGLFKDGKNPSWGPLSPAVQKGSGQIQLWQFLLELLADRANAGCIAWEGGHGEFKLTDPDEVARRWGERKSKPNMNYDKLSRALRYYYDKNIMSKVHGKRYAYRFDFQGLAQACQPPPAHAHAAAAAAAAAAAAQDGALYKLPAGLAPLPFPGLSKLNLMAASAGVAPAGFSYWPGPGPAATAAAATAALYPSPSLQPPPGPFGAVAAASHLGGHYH
The note with it: protein: recombinant; tags: N-terminal GST; dsDNA, one strand shown. An outline of the steps:
as §1

In assay [11] the target is ETV5 (Homo sapiens, UniProt P41161 1-510). The note with it: protein: recombinant; tags: N-terminal GST; dsDNA, one strand shown. An outline of the steps: as §1
For assay [12], the target named is HSF1 (Homo sapiens, UniProt Q00613 1-529). The note with it: protein: recombinant; tags: N-terminal GST; chain copies: 3; dsDNA, one strand shown. The essentials:
as §1

The target of assay [13] is T8, SPIC (Homo sapiens, UniProt Q8N5J4 1-248).
T8 sequence: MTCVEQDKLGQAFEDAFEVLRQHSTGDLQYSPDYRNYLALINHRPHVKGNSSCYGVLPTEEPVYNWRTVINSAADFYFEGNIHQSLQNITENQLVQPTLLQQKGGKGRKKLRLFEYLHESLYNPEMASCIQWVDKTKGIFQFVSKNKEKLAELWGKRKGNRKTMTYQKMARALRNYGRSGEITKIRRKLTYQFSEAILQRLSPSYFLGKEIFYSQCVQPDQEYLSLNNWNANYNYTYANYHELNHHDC
The note with it: protein: recombinant; tags: N-terminal GST; dsDNA, one strand shown. The essentials: as §1

Assay [14] deals with ELF4 (Homo sapiens, UniProt Q99607 1-663). The note with it: protein: recombinant; tags: N-terminal GST; dsDNA, one strand shown. An outline of the steps: as §1
Assay [15] deals with T9, ELK4 (Homo sapiens, UniProt P28324-2 1-405).
T9 sequence: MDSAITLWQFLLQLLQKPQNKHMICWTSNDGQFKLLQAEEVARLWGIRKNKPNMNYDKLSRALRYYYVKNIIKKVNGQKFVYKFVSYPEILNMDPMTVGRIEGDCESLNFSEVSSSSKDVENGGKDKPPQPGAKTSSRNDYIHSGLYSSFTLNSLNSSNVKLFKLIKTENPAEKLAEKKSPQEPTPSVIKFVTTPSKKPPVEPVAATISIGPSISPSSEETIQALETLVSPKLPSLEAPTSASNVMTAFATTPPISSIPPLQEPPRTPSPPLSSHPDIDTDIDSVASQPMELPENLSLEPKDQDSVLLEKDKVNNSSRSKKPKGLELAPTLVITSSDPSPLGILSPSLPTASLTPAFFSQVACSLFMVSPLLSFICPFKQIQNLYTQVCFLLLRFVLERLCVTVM
As to conditions: protein: recombinant; tags: N-terminal GST; dsDNA, one strand shown. The essentials: as §1

In assay [16] the target is T10, ETV2 (Homo sapiens, UniProt O00321 1-342).
T10 sequence: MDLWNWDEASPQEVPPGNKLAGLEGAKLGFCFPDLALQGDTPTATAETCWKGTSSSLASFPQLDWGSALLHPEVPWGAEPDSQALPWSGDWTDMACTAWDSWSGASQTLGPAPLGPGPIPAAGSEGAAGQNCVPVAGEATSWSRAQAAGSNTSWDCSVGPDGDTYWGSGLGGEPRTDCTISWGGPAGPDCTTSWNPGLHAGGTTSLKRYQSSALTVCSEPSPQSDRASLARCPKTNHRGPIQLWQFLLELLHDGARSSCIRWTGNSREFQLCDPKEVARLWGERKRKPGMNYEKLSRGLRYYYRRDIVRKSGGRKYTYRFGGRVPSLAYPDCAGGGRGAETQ
As to conditions: protein: recombinant; tags: N-terminal GST; dsDNA, one strand shown. The essentials: as §1

For assay [17], the target named is T11, ELF3 (Homo sapiens, UniProt P78545 1-371).
T11 sequence: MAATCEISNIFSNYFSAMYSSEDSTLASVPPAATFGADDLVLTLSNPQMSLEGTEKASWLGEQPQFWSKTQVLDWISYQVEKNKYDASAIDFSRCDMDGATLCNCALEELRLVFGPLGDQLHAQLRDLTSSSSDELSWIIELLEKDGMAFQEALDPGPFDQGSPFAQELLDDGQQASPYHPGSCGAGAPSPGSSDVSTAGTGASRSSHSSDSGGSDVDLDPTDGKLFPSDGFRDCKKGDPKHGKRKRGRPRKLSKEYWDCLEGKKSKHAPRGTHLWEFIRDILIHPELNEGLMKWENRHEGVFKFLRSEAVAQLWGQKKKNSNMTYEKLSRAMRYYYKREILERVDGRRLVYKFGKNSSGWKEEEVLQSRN
As to conditions: protein: recombinant; tags: N-terminal GST; dsDNA, one strand shown. The essentials: as §1

Assay [18] has as its target CRX (Homo sapiens, UniProt O43186 1-299). As to conditions: protein: recombinant; tags: N-terminal GST; dsDNA, one strand shown. An outline of the steps: as §1
In assay [19] the target is ETV1 (Homo sapiens, UniProt P50549 1-477). As to conditions: protein: recombinant; tags: N-terminal GST; dsDNA, one strand shown. An outline of the steps: as §1
Sequence of ETV1 (P50549 whole entry): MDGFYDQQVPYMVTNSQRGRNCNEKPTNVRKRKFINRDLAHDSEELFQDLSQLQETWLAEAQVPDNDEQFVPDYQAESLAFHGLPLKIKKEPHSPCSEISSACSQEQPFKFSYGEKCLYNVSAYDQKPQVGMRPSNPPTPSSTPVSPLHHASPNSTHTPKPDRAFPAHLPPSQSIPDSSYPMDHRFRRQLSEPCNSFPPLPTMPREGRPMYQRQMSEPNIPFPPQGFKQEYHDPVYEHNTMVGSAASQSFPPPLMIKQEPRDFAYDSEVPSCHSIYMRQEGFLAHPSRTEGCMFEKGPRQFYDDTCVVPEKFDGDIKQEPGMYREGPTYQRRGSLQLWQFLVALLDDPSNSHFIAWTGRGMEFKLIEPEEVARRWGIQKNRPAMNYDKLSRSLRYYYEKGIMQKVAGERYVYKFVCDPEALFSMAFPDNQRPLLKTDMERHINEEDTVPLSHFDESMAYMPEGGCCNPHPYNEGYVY

Sequence of ELF1 (P32519 whole entry): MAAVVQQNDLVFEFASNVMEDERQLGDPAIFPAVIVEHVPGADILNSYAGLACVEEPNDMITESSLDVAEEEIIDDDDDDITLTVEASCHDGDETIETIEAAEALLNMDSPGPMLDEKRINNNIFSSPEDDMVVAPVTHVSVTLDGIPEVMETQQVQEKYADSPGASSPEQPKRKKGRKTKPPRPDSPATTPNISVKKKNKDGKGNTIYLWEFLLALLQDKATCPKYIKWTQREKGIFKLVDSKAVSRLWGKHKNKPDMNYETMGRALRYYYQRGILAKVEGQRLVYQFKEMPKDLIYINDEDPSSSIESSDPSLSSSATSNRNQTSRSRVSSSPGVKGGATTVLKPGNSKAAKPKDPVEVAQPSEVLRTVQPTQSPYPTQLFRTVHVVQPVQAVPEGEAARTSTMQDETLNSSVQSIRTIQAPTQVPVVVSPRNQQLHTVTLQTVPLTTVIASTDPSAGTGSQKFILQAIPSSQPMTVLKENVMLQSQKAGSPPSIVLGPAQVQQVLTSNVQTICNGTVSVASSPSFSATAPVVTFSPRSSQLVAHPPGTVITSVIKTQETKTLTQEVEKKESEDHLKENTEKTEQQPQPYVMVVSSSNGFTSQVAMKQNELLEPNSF
Sequence of CRX (O43186 whole entry): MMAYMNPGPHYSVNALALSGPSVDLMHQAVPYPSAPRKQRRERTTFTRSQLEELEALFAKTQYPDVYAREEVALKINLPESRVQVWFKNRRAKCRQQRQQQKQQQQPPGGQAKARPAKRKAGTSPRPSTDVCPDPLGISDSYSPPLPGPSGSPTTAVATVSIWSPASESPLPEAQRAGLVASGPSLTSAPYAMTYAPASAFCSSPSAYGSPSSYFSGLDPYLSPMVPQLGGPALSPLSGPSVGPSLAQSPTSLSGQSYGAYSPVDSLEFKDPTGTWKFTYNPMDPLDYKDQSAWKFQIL
Sequence of ELF4 (Q99607 whole entry): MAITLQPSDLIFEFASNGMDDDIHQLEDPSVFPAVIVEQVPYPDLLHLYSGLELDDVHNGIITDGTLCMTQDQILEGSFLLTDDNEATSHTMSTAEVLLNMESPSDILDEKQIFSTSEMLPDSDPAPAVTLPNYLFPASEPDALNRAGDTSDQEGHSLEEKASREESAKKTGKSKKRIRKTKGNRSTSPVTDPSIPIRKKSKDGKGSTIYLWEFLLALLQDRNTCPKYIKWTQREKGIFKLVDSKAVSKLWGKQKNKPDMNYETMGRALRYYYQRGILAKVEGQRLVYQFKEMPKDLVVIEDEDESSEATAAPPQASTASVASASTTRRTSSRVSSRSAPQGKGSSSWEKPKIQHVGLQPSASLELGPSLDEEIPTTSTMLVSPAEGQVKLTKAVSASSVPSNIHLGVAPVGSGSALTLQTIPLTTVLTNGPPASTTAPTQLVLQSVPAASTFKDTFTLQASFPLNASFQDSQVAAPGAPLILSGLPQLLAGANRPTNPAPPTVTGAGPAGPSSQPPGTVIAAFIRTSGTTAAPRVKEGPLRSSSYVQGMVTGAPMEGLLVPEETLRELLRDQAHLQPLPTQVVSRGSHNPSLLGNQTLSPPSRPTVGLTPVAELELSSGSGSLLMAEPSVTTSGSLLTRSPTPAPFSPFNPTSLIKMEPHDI
Sequence of HSF1 (Q00613 whole entry): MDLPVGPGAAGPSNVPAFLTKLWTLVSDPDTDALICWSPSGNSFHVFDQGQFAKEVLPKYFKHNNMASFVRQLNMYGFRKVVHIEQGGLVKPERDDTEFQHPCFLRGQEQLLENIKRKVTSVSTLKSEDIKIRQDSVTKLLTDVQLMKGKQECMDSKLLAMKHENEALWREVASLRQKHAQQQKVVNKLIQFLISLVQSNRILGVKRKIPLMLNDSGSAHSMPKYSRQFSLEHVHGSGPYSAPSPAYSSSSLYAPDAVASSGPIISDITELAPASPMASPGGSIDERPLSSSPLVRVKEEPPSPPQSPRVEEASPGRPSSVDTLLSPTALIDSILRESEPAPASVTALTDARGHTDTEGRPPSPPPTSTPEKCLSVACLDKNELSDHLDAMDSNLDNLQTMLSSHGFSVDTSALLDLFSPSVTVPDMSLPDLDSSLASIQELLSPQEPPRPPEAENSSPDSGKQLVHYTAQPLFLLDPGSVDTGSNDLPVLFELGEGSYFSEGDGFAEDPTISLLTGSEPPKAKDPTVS
Sequence of SPIB (Q01892 whole entry): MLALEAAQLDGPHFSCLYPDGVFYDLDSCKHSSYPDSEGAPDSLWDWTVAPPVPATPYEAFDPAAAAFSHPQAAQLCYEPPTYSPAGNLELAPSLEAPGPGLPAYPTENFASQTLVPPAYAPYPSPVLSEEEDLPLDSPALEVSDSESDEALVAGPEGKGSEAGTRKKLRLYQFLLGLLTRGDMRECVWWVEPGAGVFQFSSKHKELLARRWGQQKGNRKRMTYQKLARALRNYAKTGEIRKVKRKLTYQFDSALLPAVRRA
Sequence of ETV5 (P41161 whole entry): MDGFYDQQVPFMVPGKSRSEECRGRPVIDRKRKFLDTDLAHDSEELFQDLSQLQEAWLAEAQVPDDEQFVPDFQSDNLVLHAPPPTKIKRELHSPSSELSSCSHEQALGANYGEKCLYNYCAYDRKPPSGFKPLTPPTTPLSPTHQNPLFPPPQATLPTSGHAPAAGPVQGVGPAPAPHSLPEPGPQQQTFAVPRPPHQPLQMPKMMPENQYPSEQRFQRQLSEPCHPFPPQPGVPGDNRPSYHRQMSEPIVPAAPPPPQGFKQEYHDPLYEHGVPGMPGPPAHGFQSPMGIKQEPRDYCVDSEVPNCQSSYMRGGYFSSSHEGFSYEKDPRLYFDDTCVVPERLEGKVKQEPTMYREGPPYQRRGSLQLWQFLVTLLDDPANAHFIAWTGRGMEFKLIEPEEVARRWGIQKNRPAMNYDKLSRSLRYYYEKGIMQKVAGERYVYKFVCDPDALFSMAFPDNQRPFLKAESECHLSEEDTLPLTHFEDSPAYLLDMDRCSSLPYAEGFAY

CTTTTA: the binding signal in assay [1] is 1.41 fold enrichment (6-mer frequency, TF over GST control); in [2], 1.28 fold enrichment (6-mer frequency, TF over GST control); in assay [3] it was 1.41 fold enrichment (6-mer frequency, TF over GST control); in [4] it was 1.28 fold enrichment (6-mer frequency, TF over GST control); in [5], 1.29 fold enrichment (6-mer frequency, TF over GST control); in assay [6], 1.28 fold enrichment (6-mer frequency, TF over GST control). Moreover, the binding signal in [7] is 1.4 fold enrichment (6-mer frequency, TF over GST control); in assay [8], 1.35 fold enrichment (6-mer frequency, TF over GST control); in [9] it was 1.4 fold enrichment (6-mer frequency, TF over GST control); in assay [10], 1.36 fold enrichment (6-mer frequency, TF over GST control); in assay [11] it was 1.29 fold enrichment (6-mer frequency, TF over GST control); in [12] it was 1.3 fold enrichment (6-mer frequency, TF over GST control). Further, the binding signal is 1.49 fold enrichment (6-mer frequency, TF over GST control) in assay [13]; 1.43 fold enrichment (6-mer frequency, TF over GST control) in assay [14]; 1.21 fold enrichment (6-mer frequency, TF over GST control) in assay [15]; 1.28 fold enrichment (6-mer frequency, TF over GST control) in [16]; 1.34 fold enrichment (6-mer frequency, TF over GST control) in assay [17]; 1.61 fold enrichment (6-mer frequency, TF over GST control) in assay [18]. In addition, the binding signal in assay [19] is 1.41 fold enrichment (6-mer frequency, TF over GST control).
